Assay outcomes from PubChem.
PostGolgi yeast = growth inhibition of a yeast mutant, post-Golgi transport screen; 98,000 tested, 0.9% active; AID 739; post-Golgi transport phenotypic cell assay; inhibition, % at 10 µM;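 also: yeast cells grown in 1536-well plates; yeast grown about 18 h at 30C before absorbance read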
PostGolgi ctrl = yeast control strain growth, post-Golgi counter-screen | efflux-deficient yeast background strain, growth absorbance A615, 16 h | AID 738 | inhibition, % at 10 µM | 98,000 tested, 5% active
D1 allo mod = allosterically modulates the human D1 dopamine receptor | P21728 | HEK293 D1, CRE-luciferase, dopamine EC30 potentiation; actives deviate in either direction | B-score at 10 µM | 58,000 tested, 5.9% active | AID 641;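 active = luminescence count or its row- and column-corrected plate score outside the 99.7% band of the plate's sample wells, on either side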
Target sequence (P21728 whole entry, looked up): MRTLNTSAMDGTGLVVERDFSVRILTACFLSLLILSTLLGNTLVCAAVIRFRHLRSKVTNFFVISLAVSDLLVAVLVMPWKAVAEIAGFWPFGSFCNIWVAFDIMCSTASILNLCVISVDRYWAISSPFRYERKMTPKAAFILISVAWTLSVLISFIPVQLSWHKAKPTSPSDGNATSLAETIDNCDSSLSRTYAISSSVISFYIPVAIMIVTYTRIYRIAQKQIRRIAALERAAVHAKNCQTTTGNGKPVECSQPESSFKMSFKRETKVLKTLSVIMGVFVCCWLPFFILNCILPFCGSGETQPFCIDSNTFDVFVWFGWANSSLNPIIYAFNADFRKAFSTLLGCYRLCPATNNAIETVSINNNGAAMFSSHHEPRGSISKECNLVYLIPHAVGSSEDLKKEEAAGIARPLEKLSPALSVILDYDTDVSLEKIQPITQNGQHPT
DAT uptake mod = modulates human dopamine transporter uptake under cocaine; Q01959; LLC-PK1 hDAT cells, [14C]-dopamine uptake with cocaine IC80; actives deviate in either direction; B-score at 10 µM; 110,000 tested, 1.3% active;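 active = Z score or B-score, a plate-position-corrected score, falls beyond the plate's 99.7% confidence bounds, in either direction; inactive = both scores lie inside the 99.7% bounds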;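 also: scored against the spread of the other compound wells on the same plate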
Cav3 T inh = inhibitors of human Cav3.2 T-type calcium channel. Cav3.2-expressing cells, Fluo-4 calcium fluorescence FDSS; stronger effect = lower value. B-score at 10 µM. 100,000 tested, 4% active. AID 449739;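 active = single-dose well whose peak fluorescence ratio is a statistical outlier from its plate by either plate-standardised score or position-corrected B-score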
PLAP act = activates human placental alkaline phosphatase. 96,000 tested, 1.2% active. AID 696. purified PLAP enzyme, luminescent substrate read-out; stronger effect = higher value. P05187. activation fold at 20 µM; in the data active = activation fold above about 2
D1 mod confirm = confirmation of human D1 dopamine receptor allosteric modulators. 2,200 tested, 88% active. shares compounds with D1 allo mod. HEK293 D1 CRE-luciferase, dopamine EC30 potentiation; stronger effect = higher value. luminescence at 10 µM;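 active = luminescence in either of two replicates above the same-plate mean plus 3 SD of the low-dose dopamine control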
D1 ag no DA = D1 (human) signaling in absence of dopamine; shares compounds with D1 allo mod; HEK293 D1 CRE-luciferase, luminescence, no dopamine; stronger effect = higher value; luminescence at 10 µM; 1,900 tested, 0.8% active; AID 646; in the data active = luminescence above about 3900
Isoprot counter = counter-screen for D1 modulators: isoproterenol response in HEK293 cells; HEK293 D1 CRE-luciferase, isoproterenol EC30 counter-screen; AID 647; 2,200 tested, 63% active; shares compounds with D1 allo mod; calls only at 10 µM;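 active = luminescence in either replicate above plate mean of wells with a partly effective reference agonist dose plus 3 SD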;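 also: isoproterenol raises cAMP through native beta-adrenoceptor Gs so signal bypasses D1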
* = called active by the depositor; i = inactive; / = no result given; + = active, no number. Rows were chosen to be rich in hits. Some 12% of all compounds tested hit in one or more screens of this group. Rule as the data show it, unless noted: active = inhibition above about 30%; inactive = the rest.

SMILES	PostGolgi yeast	PostGolgi ctrl	D1 allo mod	DAT uptake mod	Cav3 T inh	PLAP act	D1 mod confirm	D1 ag no DA	Isoprot counter
Cc1ccc(S(=O)(=O)c2cc3c(=O)n4ccccc4nc3n(Cc3ccco3)c2=N)cc1C	-6	23	6*	0.39	-1.1	1.3	13264*	1500	+
C=CCSc1n[nH]c2nc3c(c(=O)n12)C1(CCCC1)Cc1ccccc1-3	5	23	/	/	/	1.5	/	/	/
Nc1nnnn1/N=C/c1cccc(OCc2ccccc2Cl)c1	/	/	/	-1.3	-0.45	/	/	/	/
CCn1c(SCc2ccccc2)nnc1-c1cccs1	4	6	/	0.24	-0.47	/	/	/	/
Cn1c(=O)c2c(-c3ccccc3)n(N3CCOCC3)cc2n(C)c1=O	-3	-4	3.3*	0.88	1.6	1.2	6320*	1616	i
O=C(NCCc1ccccc1)c1cnn2c(C(F)F)cc(C3CC3)nc12	18	39*	5.1*	0.24	-3	1	12520*	1540	+
COC(=O)c1cc(CSc2nnc(NC3CCCCC3)s2)oc1C	16	17	10*	0.1	-2.6	1.2	10504*	1400	+
CC1CCN(CCCNC(=O)Cc2c(C(=O)O)n(C)c3ccccc23)CC1	/	/	0.74	/	/	/	/	/	/
O=C(/C=C/c1c(Cl)cccc1Cl)n1cccn1	/	/	/	-0.036	-0.36	/	/	/	/
Cc1cc(C)nc(Nc2nc3ccccc3[nH]2)n1	-7	-3	0.074	-0.92	1.4	1.3	/	/	/
COc1ccc(CCNc2c(N)n(Cc3ccccc3)c(=O)[nH]c2=O)cc1OC	4	3	4.7*	0.66	-0.083	1.4	14452*	1596	+
COC(=O)c1sccc1NC(=O)Cn1cnc2c1c(=O)n(C)c(=O)n2C	11	1	-0.44	-0.023	1.1	0.9	/	/	/
CSC1=NCCN1C(=O)c1ccc(Br)o1	1	-6	5.7*	-0.75	-0.12	1.1	11560*	1672	i
C=CCNc1nc(Nc2ccc(OC)cc2OC)nc(OCC)n1	17	14	3.8*	0.72	-0.64	1	10064*	1524	+
CCNC(=O)c1c(O)c2ccccc2[nH]c1=O	4	1	11*	-0.93	-0.49	0.9	15428*	/	+
Cc1cc([N+](=O)[O-])nn1CC(=O)NNC(=S)Nc1ccc(F)cc1	-36	0	/	/	/	1.9	/	/	/
COc1ccc(C(=O)OCCNC(=O)c2c(Cl)nc3ccccn23)cc1	6	36*	5.1*	2.3	-0.66	1.1	13996*	1764	+
NS(=O)(=O)c1ccc(CCNC2CC(=O)N(CCc3ccccc3)C2=O)cc1 (stereo not drawn)	14	4	2.3*	0.19	0.4	0.9	4996	1548	i
Cc1ccc2cc(C)c3nnc(SCC(=O)Nc4nc5c(s4)CCCC5)n3c2c1	0	3	/	0.24	-1.6	1.2	/	/	/
Cc1ncoc1C(=O)Nc1cccc(Cl)c1	13	-1	-0.017	-0.028	1.3	1.1	/	/	/
O=C(CSc1nnc2scc(-c3ccc(Cl)cc3)n12)NCc1ccc2c(c1)OCO2	8	-11	6.3*	-0.0078	-0.065	0.9	13884*	1740	+
CCOc1cccc(-c2nnc3n2N=C(c2cc(OC)ccc2OC)CS3)c1	-1	58*	17*	0.69	-4	/	13520*	/	+
O=C(c1ccccc1Cl)N1CCC(c2nc3c(nnn3Cc3ccco3)c(=O)[nH]2)CC1	2	15	6.1*	2.3	0.86	/	11824*	1716	+
COCCNc1oc(-c2ccc(Cl)cc2)nc1C#N	6	3	0.62	0.53	-0.11	1.2	/	/	/
Cc1noc(C)c1COC(=O)c1ccccc1Oc1ccccc1	2	7	6.1*	-0.17	-2.8	1.3	8776*	1556	+
COc1ccc(-n2nnc3c(=O)n(Cc4cccc(C)c4)cnc32)cc1	-7	-5	/	-0.15	0.15	1	/	/	/
